Several values for one entry are separate records, joined by “and”; a condition that tells them apart may be missing. Equal entries are not always repeated. Structures can show the parent of a compound that is named as a salt.
Test system: A549
Experiment: Euclidean distance of Cell Painting phenotypic profile (signed KS, 77 features) to DMSO centroid (dimensionless distance); 5 or 10 uM (library dependent); higher = stronger phenotypic change vs DMSO (phenoactivity)
Details: 48 h
In short: (§1)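 Phenoactivity is computed as Euclidean distance to the median vehicle profile. The profiles, drawn from 77 Harmony features scored as signed Kolmogorov-Smirnov statistics versus same-plate vehicle wells, were corrected for plate position, correlation-weighted and replicate-averaged at the top dose. Stained cells were imaged confocally at 20X (9 fields/well) after 48 h with library compounds at 10 or 5 uM, 0.1% DMSO final, in five cancer lines and a healthy fibroblast line.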

| Structure (SMILES) | Euclidean distance |
| --- | --- |
| OCC1OC(OC2OC(CO)C(O)C(O)C2O)C(O)C(O)C1O [D-(+)-Trehalose Anhydrous] | 1.05 |
| CONC(=O)Nc1ccc(-c2sc3c(c2CN(C)C)c(=O)n(-c2ccc(OC)nn2)c(=O)n3Cc2c(F)cccc2F)cc1 [Relugolix] | 0.927 |
| CN1CCN(CCCN2c3ccccc3Sc3ccc(Cl)cc32)CC1 [Prochlorperazine dimaleate salt] | 2.24 |
| C[C@@H]1CCN(C(=O)CC#N)C[C@@H]1N(C)c1ncnc2[nH]ccc12 | 0.553 and 0.511 |
| C[C@H]1CN(C[C@H](Cc2ccccc2)C(=O)NCC(=O)O)CC[C@@]1(C)c1cccc(O)c1 [Alvimopan dihydrate] | 0.429 |
| COc1ccccc1OCC(O)COC(N)=O (stereo not drawn) [Methocarbamol] | 0.507 |
| NC1=N[C@@]2(c3cc(NC(=O)c4ccc(F)cn4)ccc3F)COC[C@H]2CS1 | 1.29 |
| O=c1c(O)c(-c2ccc(O)cc2)oc2cc(O)cc(O)c12 [Kaempferol] | 0.589 |
| COc1cc2c(cc1-c1c(C)noc1C)ncc1[nH]c(=O)n([C@H](C)c3ccccn3)c12 | 2.24 |
| O=c1[nH]c(=O)n([C@H]2C[C@H](O)[C@@H](CO)O2)cc1/C=C/Br [Brivudine] | 0.849 |
| C[C@]1(c2nc3c(C(N)=O)cccc3[nH]2)CCCN1 [Veliparib (ABT-888)] | 1 |
| COc1cc2nccc(Oc3ccc(NC(=O)C4(C(=O)Nc5ccc(F)cc5)CC4)cc3)c2cc1OC | 2.82 |
| CN1CCN(C(=O)c2cc3cc(Cl)ccc3[nH]2)CC1 | 0.827 |
| CCCCC(CC)COC(=O)CC(C(=O)OCC(CC)CCCC)S(=O)(=O)O (stereo not drawn) [Docusate Sodium] | 0.602 |
| O=C(O)Cc1ccccc1Nc1c(Cl)cccc1Cl [Diclofenac acid] | 0.349 |
| COc1ccccc1N1CCN(CC(O)COc2cccc3ccccc23)CC1 (stereo not drawn) [Naftopidil] | 1.01 |
| CC(=O)OC1CC2CCC1(C)C2(C)C (stereo not drawn) [Bornyl acetate] | 0.894 |
| CC(C)CCNc1ncccc1C(=O)N1CCN(Cc2ccccc2)CC1 | 0.542 |
| C=C1C(=O)O[C@H]2[C@H]1CC/C(C)=C/CC[C@@]1(C)O[C@@H]21 [(-)-Parthenolide] | 1.26 |
| COc1ccc(C(=O)c2ccccc2)c(O)c1 [Oxybenzone] | 0.943 |

| Structure (SMILES) | Euclidean distance |
| --- | --- |
| N=C(NOCC(O)CN1CCCCC1)c1cccnc1 (stereo not drawn) | 0.912 |
| N[C@@H]1CCCC[C@H]1N.O=C([O-])C(=O)[O-].[Pt+2] [Eloxatin] | 3.01 |
| Cc1cc(C)c(/C=C2\C(=O)Nc3ccccc32)[nH]1 [Semaxanib (SU5416)] | 1.16 |
| CCCSc1ccc2[nH]c(NC(=O)OC)nc2c1 [Albendazole] | 2.42 |
| N[C@H](CO)C(=O)O [(R)-Serine] | 1.48 |
| O=C(O)c1ccc(Nc2ncc3c(n2)-c2ccc(Cl)cc2C(c2c(F)cccc2F)=NC3)cc1 | 3.8 |
| C/C=C\c1ccc(O)c(OC)c1 [Isoeugenol] | 0.444 |
| C[C@H](NC(=O)[C@@H](O)c1cc(F)cc(F)c1)C(=O)N[C@@H]1C(=O)N(C)c2ccccc2-c2ccccc21 | 1.36 |
| CS(=O)(=O)c1ccc(C(=O)Nc2ccc(Cl)c(-c3ccccn3)c2)c(Cl)c1 [Vismodegib (GDC-0449)] | 1.01 |
| CCc1cc2c(cc1N1CCC(N3CCOCC3)CC1)C(C)(C)c1[nH]c3cc(C#N)ccc3c1C2=O | 2.54 |
| CCC(C)(C)c1ccc(CC(C)CN2C[C@@H](C)O[C@@H](C)C2)cc1 (stereo partly drawn) [Amorolfine HCl] | 0.701 |
| COc1cc(Nc2ncc3c(n2)-c2ccc(Cl)cc2C(c2c(F)cccc2OC)=NC3)ccc1C(=O)O [Alisertib (MLN8237)] | 3.22 |
| Cc1ccc(NC(=O)C2(c3ccc4c(c3)OC(F)(F)O4)CC2)nc1-c1cccc(C(=O)O)c1 [VX-809 (Lumacaftor)] | 0.637 |
| COc1c(-c2ccc3cc(NS(C)(=O)=O)ccc3c2)cc(-n2ccc(=O)[nH]c2=O)cc1C(C)(C)C [Dasabuvir(ABT-333)] | 1.78 |
| CCCCOc1ccc(CC(=O)NO)cc1 [Bufexamac] | 1.11 |
| CC(C)c1nc(CN(C)C(=O)N[C@@H](CCN2CCOCC2)C(=O)N[C@H](CC[C@H](Cc2ccccc2)NC(=O)OCc2cncs2)Cc2ccccc2)cs1 [Cobicistat (GS-9350)] | 2.31 |
| CNS(=O)(=O)CCc1ccc2[nH]cc(C3CCN(C)CC3)c2c1 [Naratriptan] | 0.741 |
| C=CC(=O)Nc1cccc(Nc2nc(Nc3ccc(OCCOC)cc3)ncc2F)c1 [Spebrutinib (CC-292. AVL-292)] | 3.75 |
| C[C@@H](N)[C@H]1CC[C@H](C(=O)Nc2ccncc2)CC1 | 3.33 |

Test system: DU145
Experiment: as above
Details: 48 h
In short: as §1

| Structure (SMILES) | Euclidean distance |
| --- | --- |
| OCC1OC(OC2OC(CO)C(O)C(O)C2O)C(O)C(O)C1O [D-(+)-Trehalose Anhydrous] | 1.04 |
| CONC(=O)Nc1ccc(-c2sc3c(c2CN(C)C)c(=O)n(-c2ccc(OC)nn2)c(=O)n3Cc2c(F)cccc2F)cc1 [Relugolix] | 1.37 |
| CN1CCN(CCCN2c3ccccc3Sc3ccc(Cl)cc32)CC1 [Prochlorperazine dimaleate salt] | 1.63 |
| C[C@@H]1CCN(C(=O)CC#N)C[C@@H]1N(C)c1ncnc2[nH]ccc12 | 1.04 and 0.639 |
| C[C@H]1CN(C[C@H](Cc2ccccc2)C(=O)NCC(=O)O)CC[C@@]1(C)c1cccc(O)c1 [Alvimopan dihydrate] | 1.89 |
| COc1ccccc1OCC(O)COC(N)=O (stereo not drawn) [Methocarbamol] | 1.06 |
| NC1=N[C@@]2(c3cc(NC(=O)c4ccc(F)cn4)ccc3F)COC[C@H]2CS1 | 1.47 |
| O=c1c(O)c(-c2ccc(O)cc2)oc2cc(O)cc(O)c12 [Kaempferol] | 0.883 |
| COc1cc2c(cc1-c1c(C)noc1C)ncc1[nH]c(=O)n([C@H](C)c3ccccn3)c12 | 1.84 |
| O=c1[nH]c(=O)n([C@H]2C[C@H](O)[C@@H](CO)O2)cc1/C=C/Br [Brivudine] | 0.765 |
| C[C@]1(c2nc3c(C(N)=O)cccc3[nH]2)CCCN1 [Veliparib (ABT-888)] | 0.896 |
| COc1cc2nccc(Oc3ccc(NC(=O)C4(C(=O)Nc5ccc(F)cc5)CC4)cc3)c2cc1OC | 1.36 |
| CN1CCN(C(=O)c2cc3cc(Cl)ccc3[nH]2)CC1 | 0.611 |
| CCCCC(CC)COC(=O)CC(C(=O)OCC(CC)CCCC)S(=O)(=O)O (stereo not drawn) [Docusate Sodium] | 0.942 |
| O=C(O)Cc1ccccc1Nc1c(Cl)cccc1Cl [Diclofenac acid] | 2.62 |
| COc1ccccc1N1CCN(CC(O)COc2cccc3ccccc23)CC1 (stereo not drawn) [Naftopidil] | 0.795 |
| CC(=O)OC1CC2CCC1(C)C2(C)C (stereo not drawn) [Bornyl acetate] | 1.24 |
| CC(C)CCNc1ncccc1C(=O)N1CCN(Cc2ccccc2)CC1 | 0.821 |
| C=C1C(=O)O[C@H]2[C@H]1CC/C(C)=C/CC[C@@]1(C)O[C@@H]21 [(-)-Parthenolide] | 3.27 |
| COc1ccc(C(=O)c2ccccc2)c(O)c1 [Oxybenzone] | 0.824 |

| Structure (SMILES) | Euclidean distance |
| --- | --- |
| N=C(NOCC(O)CN1CCCCC1)c1cccnc1 (stereo not drawn) | 1.06 |
| N[C@@H]1CCCC[C@H]1N.O=C([O-])C(=O)[O-].[Pt+2] [Eloxatin] | 1.15 |
| Cc1cc(C)c(/C=C2\C(=O)Nc3ccccc32)[nH]1 [Semaxanib (SU5416)] | 1.09 |
| CCCSc1ccc2[nH]c(NC(=O)OC)nc2c1 [Albendazole] | 2.81 |
| N[C@H](CO)C(=O)O [(R)-Serine] | 0.909 |
| O=C(O)c1ccc(Nc2ncc3c(n2)-c2ccc(Cl)cc2C(c2c(F)cccc2F)=NC3)cc1 | 2.7 |
| C/C=C\c1ccc(O)c(OC)c1 [Isoeugenol] | 1.07 |
| C[C@H](NC(=O)[C@@H](O)c1cc(F)cc(F)c1)C(=O)N[C@@H]1C(=O)N(C)c2ccccc2-c2ccccc21 | 1.05 |
| CS(=O)(=O)c1ccc(C(=O)Nc2ccc(Cl)c(-c3ccccn3)c2)c(Cl)c1 [Vismodegib (GDC-0449)] | 0.671 |
| CCc1cc2c(cc1N1CCC(N3CCOCC3)CC1)C(C)(C)c1[nH]c3cc(C#N)ccc3c1C2=O | 0.905 |
| CCC(C)(C)c1ccc(CC(C)CN2C[C@@H](C)O[C@@H](C)C2)cc1 (stereo partly drawn) [Amorolfine HCl] | 0.552 |
| COc1cc(Nc2ncc3c(n2)-c2ccc(Cl)cc2C(c2c(F)cccc2OC)=NC3)ccc1C(=O)O [Alisertib (MLN8237)] | 2.99 |
| Cc1ccc(NC(=O)C2(c3ccc4c(c3)OC(F)(F)O4)CC2)nc1-c1cccc(C(=O)O)c1 [VX-809 (Lumacaftor)] | 1.55 |
| COc1c(-c2ccc3cc(NS(C)(=O)=O)ccc3c2)cc(-n2ccc(=O)[nH]c2=O)cc1C(C)(C)C [Dasabuvir(ABT-333)] | 1.27 |
| CCCCOc1ccc(CC(=O)NO)cc1 [Bufexamac] | 0.87 |
| CC(C)c1nc(CN(C)C(=O)N[C@@H](CCN2CCOCC2)C(=O)N[C@H](CC[C@H](Cc2ccccc2)NC(=O)OCc2cncs2)Cc2ccccc2)cs1 [Cobicistat (GS-9350)] | 1.67 |
| CNS(=O)(=O)CCc1ccc2[nH]cc(C3CCN(C)CC3)c2c1 [Naratriptan] | 1.01 |
| C=CC(=O)Nc1cccc(Nc2nc(Nc3ccc(OCCOC)cc3)ncc2F)c1 [Spebrutinib (CC-292. AVL-292)] | 3.51 |
| C[C@@H](N)[C@H]1CC[C@H](C(=O)Nc2ccncc2)CC1 | 3.45 |

Source: the supplement of paper PMC10127200
